{"source": "PubChem BioAssay (EPA / NIEHS)", "note": "Several values for one entry are separate records, joined by “and”; a condition that tells them apart may be missing. Identical values can stand only once. Activity calls are given as the source filed them. The calls were made as follows: active = hit-call score of the fitted dose curve at least 0.9, where 1 is the maximum; inactive = score below 0.9."}
{"read-out": "Interleukin-8 (IL8), CXCL8 (gene 3576)", "assay": "BSK_SAg_IL8: BioMAP Diversity Plus: SAg Assay for Interleukin-8 (IL8) Biomarker Activity (AID 2283094)", "details": "primary human HUVEC with PBMC; actives raise or lower the signal", "protocol": "BSK_SAg is a cell-based, multiplexed-readout assay that uses umbilical vein endothelium and peripheral blood mononuclear cells, a human vascular primary cell co-culture, with measurements taken at 24 hours after chemical dosing in a 96-well plate.BSK_SAg_IL8 is an assay component measured in the BSK_SAg assay. It measures IL-8 antibody related to regulation of gene expression using ELISA technology.Data from the assay component BSK_SAg_IL8 was analyzed into 1 assay endpoint. This assay endpoint, BSK_SAg_IL8, was analyzed with bidirectional fitting relative to DMSO as the negative control and baseline of activity. Using a type of binding reporter, gain or loss-of-signal activity can be used to understand changes in the signaling as they relate to the gene CXCL8. Furthermore, this assay endpoint can be referred to as a primary readout, because this assay has produced multiple assay endpoints where this one serves a signaling function. To generalize the intended target to other relatable targets, this assay endpoint is annotated to the cytokine intended target family, where the subfamily is interleukins.\nThe levels of cell surface (or secreted, indicated by the prefix \"s\") biomarker endpoints were measured by ELISA. Overt cytotoxicity to cells in confluent adherent cultures (all systems other than the BT system) was assessed by measuring total protein levels using sulforhodamine B (SRB) staining in parallel cultures at the time of biomarker measurements, indicated as SRB endpoints. For proliferation assays for adherent cell types, individual cell types are cultured at sub-confluence and relative cell numbers quantified by SRB staining at time points optimized for each system (48 h: 3C and CASM3C systems; 72 h: BT and HDF3CGF systems; 96 h: SAg system). SRB was performed by staining cells with 0.1% SRB after fixation with 10% TCA and reading wells at 560 nm.Viability and proliferation of PBMC (T cells) was quantified by Alamar Blue reduction for the SAg and BT systems. For PBMC viability (referred to as PBMC Cytotoxicity within the assay endpoint names), cells were plated (75,000/well in a 96-well plate) and then chemical samples added for 1 h before addition of activators, SEB and TSST-1 (20 ng/mL final concentration each). Cells were incubated for 90 h. Then, Alamar Blue (20 uL/well) (Invitrogen, Cat DAL1100) was added for 6 h, and the plates were read with a fluorescence microplate reader at 546/580 nm (excitation/emission). For PBMC proliferation, cells were plated and activated as above but incubated for only 16 h prior to addition of Alamar Blue. Plates were read after 6 h."}
{"smiles": "C=CCN(CC=C)C(=O)C(Cl)Cl", "outcome": "inactive"}
{"smiles": "CCCCCCCCCCCC#N", "AC50": "32.7 µM (active)"}
{"smiles": "CC(C)(C)C(O)C(Oc1ccc(-c2ccccc2)cc1)n1cncn1", "note": "(stereo not drawn)", "outcome": "inactive"}
{"smiles": "O=C1C=CC(=O)C=C1", "outcome": "inactive"}
{"smiles": "O=c1[nH]c(Cl)c(Cl)cc1Cl", "outcome": "inactive"}
{"smiles": "O=[N+]([O-])O", "outcome": "inactive"}
{"smiles": "N#CCCCCC#N", "outcome": "inactive"}
{"smiles": "O=c1c2ccccc2c(=O)c2c1cc(Cl)c1[nH]c3c([nH]c12)c(Cl)cc1c(=O)c2ccccc2c(=O)c13", "outcome": "inactive"}
{"smiles": "CC(C)COP(=O)(OCC(C)C)OCC(C)C", "outcome": "inactive"}
{"smiles": "CC(=O)/C=C/c1ccccc1", "outcome": "inactive"}
{"smiles": "Clc1ccc(-c2ccccc2)cc1", "outcome": "inactive"}
{"smiles": "O=C(O)CCCc1ccc(N(CCCl)CCCl)cc1", "AC50": "20 µM (active) and 10.2 µM (active)"}
{"smiles": "O=S(=O)(c1ccccc1)c1ccccc1", "outcome": "inactive"}
{"smiles": "O=C(CCl)c1ccccc1", "AC50": "5.88 µM (active)"}
{"smiles": "Oc1ccc(C2(c3ccc(O)cc3)c3ccccc3-c3ccccc32)cc1", "AC50": "8.55 µM (active) and 9.2 µM (active)"}
{"smiles": "CNC(=O)Oc1cc(C)c(SC)c(C)c1", "outcome": "inactive"}
{"smiles": "CCc1cc(C)cc(CC)c1-c1c(OC(=O)C(C)(C)C)n2n(c1=O)CCOCC2", "outcome": "inactive"}
{"smiles": "COCC(=O)N(c1c(C)cccc1C)N1CCOC1=O", "outcome": "inactive"}
{"smiles": "CC(C)CCCCCCCOC(=O)c1ccccc1C(=O)OCCCCCCCC(C)C", "outcome": "inactive"}
{"smiles": "CC(C)(C)C(=O)CCl", "outcome": "inactive"}
{"smiles": "O=C1C(Cl)=C(Cl)C(=O)C(Cl)=C1Cl", "AC50": "28 µM (active)"}
{"smiles": "CCCC[N+](CCCC)(CCCC)CCCC", "outcome": "inactive"}
{"smiles": "COC(C)(C)CCC[C@H](C)C/C=C/C(C)=C/C(=O)OC(C)C", "outcome": "inactive"}
{"smiles": "CC(C)(c1cc(Cl)c(O)c(Cl)c1)c1cc(Cl)c(O)c(Cl)c1", "AC50": "31 µM (active)"}
{"smiles": "CCCOC(=O)c1ccccc1C(=O)OCCC", "outcome": "inactive"}
{"smiles": "Oc1cc(Cl)ccc1Cl", "outcome": "inactive"}
{"smiles": "c1ccc(Nc2ccc3ccccc3c2)cc1", "outcome": "inactive"}
{"smiles": "O=P1(NCCCl)OCCCN1CCCl", "note": "(stereo not drawn)", "outcome": "inactive"}
{"smiles": "CC(C)CCCCCCCOP(=O)(Oc1ccccc1)Oc1ccccc1", "AC50": "11.9 µM (active)"}
{"smiles": "CC1(C)[C@H](C(=O)O[C@H](C#N)c2cccc(Oc3ccccc3)c2)[C@@H]1C=C(Br)Br", "outcome": "inactive"}
{"smiles": "O=[N+]([O-])c1ccc(Cl)cc1", "outcome": "inactive"}
{"smiles": "Nc1ccc(-c2ccc(N)c(N)c2)cc1N", "outcome": "inactive"}
{"smiles": "COc1ccc(CO)cc1", "outcome": "inactive"}
{"smiles": "C=CC(=O)OCC(CC)CCCC", "note": "(stereo not drawn)", "outcome": "inactive"}
{"smiles": "CCC(C)c1cc([N+](=O)[O-])cc([N+](=O)[O-])c1OC(=O)C=C(C)C", "note": "(stereo not drawn)", "outcome": "inactive"}
{"smiles": "[Cd+2].[Cl-].[Cl-]", "AC50": "34.9 µM (active) and 31.4 µM (active)"}
{"smiles": "O=[N+]([O-])C=Cc1ccccc1", "AC50": "11.3 µM (active)"}
{"smiles": "Cc1ccc(OP(=O)(Oc2ccc(C)cc2)Oc2ccc(C)cc2)cc1", "note": "(tested in a mixture with another compound)", "AC50": "10.6 µM (active)"}
